# AF4-AF9 inh: blocks AF4 peptide binding to human AF9 | actives 0.47% (n = 350,000) | P42568 | AlphaScreen, biotin-AF4 peptide binding to FLAG-AF9 | inhibition, % at 10 µM;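 active means every replicate reaching a set inhibition limit, whatever the replicate mean, cut at about 25% in these data; inconclusive means mean inhibition reaches that limit but some replicates miss it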;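 further: 0% = plate neutral control median and 100% = total signal loss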
# Target sequence (P42568 whole entry, looked up): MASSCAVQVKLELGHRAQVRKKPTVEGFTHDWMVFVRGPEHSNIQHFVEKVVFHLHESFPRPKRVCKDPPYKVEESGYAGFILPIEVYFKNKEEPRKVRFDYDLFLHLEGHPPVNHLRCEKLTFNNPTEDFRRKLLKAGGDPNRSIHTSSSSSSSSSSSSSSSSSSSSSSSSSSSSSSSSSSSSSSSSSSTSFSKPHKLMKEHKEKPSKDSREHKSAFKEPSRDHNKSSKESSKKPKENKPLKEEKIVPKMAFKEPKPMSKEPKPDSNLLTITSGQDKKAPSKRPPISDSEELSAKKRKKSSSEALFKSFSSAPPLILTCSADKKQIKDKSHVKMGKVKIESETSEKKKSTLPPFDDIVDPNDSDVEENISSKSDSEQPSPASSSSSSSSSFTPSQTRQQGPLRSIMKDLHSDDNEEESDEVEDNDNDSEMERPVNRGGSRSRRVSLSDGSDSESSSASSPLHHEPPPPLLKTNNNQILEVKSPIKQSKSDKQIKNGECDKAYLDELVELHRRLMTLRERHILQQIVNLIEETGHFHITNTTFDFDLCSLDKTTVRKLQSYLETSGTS
# RAD52 anneal inh: inhibitors of human RAD52 DNA annealing; recombinant RAD52 DNA annealing, FRET fluorescence; inhibition, % at 18.7 µM; actives 0.46% (n = 360,000);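 active means every replicate showing at least 50% inhibition; inconclusive means mean inhibition at least 50% but not in every replicate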
# DENV2 CPE: inhibitors of DENV2 cytopathic effect | DENV2-infected cells, cytopathic effect rescue, plate reader | CPE inhibition, % at 9.99 µM | actives 1.7% (n = 350,000); in the data active means CPE inhibition above about 20%, passing the limit was not always enough; inconclusive means no clear call, values can overlap the other calls; tested in BHK-21 cells;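 further: 0% = median of neutral control wells and 100% = median of positive control wells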
# ERAP1 inh: ERAP1 (human) enzyme inhibition; Q9NZ08; recombinant ERAP1, Leu-AMC fluorescence, 60 min; inhibition, % at 10.7 µM; actives 0.15% (n = 340,000);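 active means mean replicate inhibition of at least 30%, or all replicates individually reaching that 30% level; inactive means mean below 30% and not every replicate reaching it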;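 further: 0% = neutral control wells and 100% = L-leucinethiol positive control wells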
# FGF22 binding-1: FGF22 (human) thermal shift binding; Q9HCT0; actives 1.5% (n = 340,000); recombinant FGF22 thermal shift, SYPRO orange fluorescence; percent of sucrose octasulfate shift, DMSO zero; activity (Tm shift, normalised), % at 9.99 µM;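 active means mean Tm shift, scaled 0 neutral to 100 positive control, at about 1.3% or above, every replicate too, limit read from the data; inconclusive means no clear call, values can overlap the other calls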
# FGF22 binding-2: binds human FGF22 shifting its melting temperature. shares compounds with FGF22 binding-1. thermal shift activity, °C (ΔTm) at 38 µM. recombinant FGF22 thermal shift, SYPRO orange fluorescence. AID 720646. actives 2% (n = 1,000);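 active means fitted rise in melting shift crosses a set limit at or below the top valid dose tested; inconclusive means flat fit at mid-level activity, or a poor quality fit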
# SYPRO no-protein: shows thermal shift signal without protein, FGF22 counter-screen; shares compounds with FGF22 binding-1; compound-only SYPRO orange thermal shift counter-screen, no protein; AC50, µM (doses to about 38 µM); actives 2% (n = 1,000); AID 743019;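 active means rising signal whose fitted curve reaches the 0.54 level within the top valid dose, showing a melting point, actives reach about 13 µM in these data; inactive means the rest, including activity in the opposite direction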; further: value is where the raw curve crosses a fixed level and not half-maximal
# * = called active by the depositor; i = inactive; ? = inconclusive; nt = no result given; ! = not confirmed by another sample; [ ] = another dose, or the depositor's remark. A selection: hits, their analogues and other compounds. The true share with any hit is near 4%.
SMILES,AF4-AF9 inh,RAD52 anneal inh,DENV2 CPE,ERAP1 inh,FGF22 binding-1,FGF22 binding-2,SYPRO no-protein
O=C(N/N=C/c1ccc(F)cc1)c1ccc(-n2cnnn2)cc1,-2,-15,5,-4,0,nt,nt
CC(C)Oc1ccc(C(=O)NC2CCN(Cc3ccccc3)CC2)cc1,0,-34,5,-1,6.6*,0.047,i
CCCN(C)C[C@H]1Oc2cc(C#Cc3ccc(F)cc3)ccc2S(=O)(=O)N([C@H](C)CO)C[C@@H]1C,4,-36,1,-2,1.7*!,-0.19,i
CCCNC(=O)N1C[C@@H]2[C@H](c3ccccc31)[C@H](CO)N2C(=O)c1ccccc1,nt,-5,nt,nt,nt,nt,nt
C[C@H]1CN([C@@H](C)CO)C(=O)c2cccc(NC(=O)Nc3ccc4c(c3)OCO4)c2O[C@H]1CN(C)S(=O)(=O)c1cn(C)cn1,-3,10,3,3,1.6*,-0.079,i
COc1ccccc1C(=O)N1C[C@H]2[C@@H](c3ccccc31)[C@H](CO)N2C(=O)C1CCCCC1,-3,10,-6,5,1.7*,0.02,i
O=C(c1ccccc1)N1CC(=O)N2[C@H](C1)[C@@H](c1ccc(C#CC3CC3)cc1)[C@@H]2CO,2,14,-15,4,1.8*,0.055[42 µM],i
O=C(Cn1cc(COc2ccc(Br)cc2)nn1)c1ccc(O)cc1,-2,-13,-7,0,1.5*,0.019,i
CCCNC(=O)N1[C@@H]2CN(C(=O)c3ccccc3)c3ccccc3[C@@H]2[C@@H]1CO,nt,nt,nt,nt,1.8*,0.23[42 µM],i
O=C(COC(=O)CSc1ccc([N+](=O)[O-])cc1)NCCC1=CCCCC1,0,-7,2,4,5.5*,0.16,i
COc1ccc2c3c(n(C)c2c1)[C@@H](CO)N(CC1CCOCC1)CC31CCN(Cc2nccs2)CC1,0,-120,4,3,0,nt,nt
Cc1cc(NC2CCCCC2)nc2ccccc12,0,-14,-7,0,0,nt,nt
O=C(Nc1ccccc1)O/N=C/c1ccc(F)cc1,-3,-23,14,1,1.4*,-0.08,i
C[C@@H]1CN([C@@H](C)CO)C(=O)CCCn2nncc2CO[C@H]1CN(C)Cc1ccccc1C(=O)O,-31,-8,-14,-6,1.3*,-0.096[42 µM],i
CC(=O)c1sc(NC(=O)c2cc(=O)c3ccccc3o2)nc1C,-1,-6,5,1,5.1*,-0.077,i
CCOc1ccc(NC(=O)c2ccccc2SC)cc1,1,-11,-2,nt,0,nt,nt
O=C(C[C@H]1C=C[C@H](NS(=O)(=O)c2ccc(F)cc2)[C@H](CO)O1)NCc1ccccc1F,-3,4,4,2,nt,nt,nt
O=C1CN(C(=O)/C=C/c2ccc(Cl)cc2Cl)CCN1,6,5,7,-3,0,nt,nt
O=C1COc2ccc(S(=O)(=O)N3CCCC3)cc2N1,3,-18,1,-4,1.5*,0.026,i
O=S(=O)(c1ccccc1)N1CC2(C1)[C@@H](c1ccccc1)[C@H](CO)N2CC1CC1,-4,-12,-14,0,nt,nt,nt
